From PubChem BioAssay
The entries come from a sample that favours hits as a whole.
Vaccinia stage – Vaccinia orthopox stage-specific inhibition; Vaccinia-infected cells, mCherry/Venus stage reporter fluorescence; stronger effect = lower value; activity change (mCherry), % (concentration not given with the values); 89,000 tested, 0.01% active; AID 1053133; in the data active means activity change below about -37%, passing the limit was not always enough; tested in A549 cells
The depositor's hits bear a star.

SMILES	Vaccinia stage
CC(C)(C)[S@](=O)N1Cc2cc(C(=O)NCCN3CCCC3)nc(-c3cccc(-c4cccc(C#N)c4)c3)c2[C@@H]1CCO	-17
C[C@H]1CN([C@@H](C)CO)C(=O)Cc2cc(NS(=O)(=O)c3cccs3)ccc2O[C@H]1CN(C)Cc1ccc(C(F)(F)F)cc1	5
O=C(C[C@H]1C[C@H]2c3cc(NC(=O)C4CCC4)ccc3O[C@H]2[C@H](CO)O1)NCC(F)(F)F	24
COc1ccc(S(=O)(=O)Nc2ccc3c(c2)C(=O)N([C@@H](C)CO)C[C@H](C)[C@@H](CN(C)S(=O)(=O)c2cccs2)O3)cc1	16
C/C=C/c1cnc2c(c1)C(=O)N([C@H](C)CO)C[C@H](C)[C@@H](CN(C)Cc1ccncc1)O2	25
Cc1ccc(S(=O)(=O)N(C)C[C@H]2Oc3cc(C#Cc4ccncc4)ccc3S(=O)(=O)N([C@@H](C)CO)C[C@H]2C)cc1	-46*
CO[C@H]1CN(C)C(=O)c2cc(NC(=O)CC(F)(F)F)ccc2OC[C@H](C)N(C(=O)C2CCCCC2)C[C@@H]1C	-2
O=C(C[C@H]1C=C[C@@H](NC(=O)Nc2ccc3c(c2)OCO3)[C@@H](CO)O1)NCc1ccc(F)cc1	4
CC=Cc1ccc2n(c1=O)C[C@@H]1[C@@H](CO)[C@H](C(=O)NCc3ccccc3F)N(CCC)[C@H]21 (mixture of isomers)	21
N#C[C@@H]1[C@H](c2ccc(C3=CCCC3)cc2)[C@H](CO)N1C(=O)C1CCC1	4
O=C(Cc1cccnc1)N1CC(=O)N2[C@H](CO)[C@H](c3ccc(C4=CCCCC4)cc3)[C@@H]2C1	4
CCCNC(=O)Nc1ccc2c(c1)OC[C@H](C)N(CC1CCCC1)C[C@@H](C)[C@@H](OC)CN(C)C2=O	-1
COCc1cn(CC[C@H]2CC[C@@H](NC(=O)Nc3ccccc3)[C@H](CO)O2)nn1	15
C[C@H]1CN([C@@H](C)CO)S(=O)(=O)c2ccc(-c3cccnc3)cc2O[C@@H]1CN(C)C(=O)C1CCC1	14
COc1ccccc1-c1cnc2c(c1)C(=O)N([C@@H](C)CO)C[C@@H](C)[C@@H](CN(C)C(=O)CN(C)C)O2	2
C[C@@H](NC(=O)C[C@@H]1CC[C@H]2[C@@H](COC[C@H](O)CN2C(=O)Nc2cccc(Cl)c2)O1)c1ccccc1	-14
CC(C)NC(=O)Nc1cccc2c1O[C@H](CN(C)S(C)(=O)=O)[C@H](C)CN([C@H](C)CO)C2=O	18
CCCNC(=O)N(C)C[C@@H]1Oc2cc(-c3ccncc3)ccc2S(=O)(=O)N([C@H](C)CO)C[C@H]1C	15
C[C@H](CO)N1C[C@H](C)[C@H](CN(C)S(=O)(=O)c2ccc(F)cc2)Oc2cc(C#Cc3ccncc3)ccc2S1(=O)=O	-20
O=C(C[C@H]1CC[C@H]2[C@@H](COC[C@H](O)CN2S(=O)(=O)c2cccc(Cl)c2)O1)N1CCOCC1	0
COCC(=O)Nc1ccc2c(c1)[C@@H]1C[C@@H](CC(=O)O)O[C@H](CO)[C@@H]1O2	7
O=S(=O)(c1ccc(F)cc1)N1CCCCN2[C@H](CO)[C@@H](c3ccc(-c4ccccc4F)cc3)[C@@H]2C1	7
COc1ccc(S(=O)(=O)N(C)C[C@@H]2Oc3c(NC(=O)NC4CCCCC4)cccc3C(=O)N([C@H](C)CO)C[C@H]2C)cc1	-13
COc1ccc(CN(C)C[C@H]2OCCCC[C@@H](C)Oc3ccc(NC(=O)Nc4c(C)noc4C)cc3C(=O)N([C@H](C)CO)C[C@@H]2C)cc1	23
CO[C@@H]1CN(C)C(=O)c2ccc(NC(=O)CC(F)(F)F)cc2OC[C@@H](C)N(CC2CC2)C[C@@H]1C	10
SMILES	Vaccinia stage
C[C@H]1CCCCO[C@H](CN(C)C(=O)Nc2ccc(C(F)(F)F)cc2)[C@@H](C)CN([C@@H](C)CO)C(=O)c2cc(NS(=O)(=O)c3ccccc3)ccc2O1	-1
COc1ccc(NC(=O)Nc2ccc3c(c2)CC(=O)N([C@@H](C)CO)C[C@@H](C)[C@H](CN(C)S(=O)(=O)c2cccs2)O3)cc1	-11
C[C@@H]1CN([C@H](C)CO)C(=O)c2cc(/C=C/c3ccccc3)cnc2O[C@H]1CN(C)S(=O)(=O)c1cn(C)cn1	17
CN(C)C(=O)c1ccc(-c2ccc3c(c2)[C@H]2[C@H](CCN2C(=O)c2ccccc2)[C@H](CO)N3)cc1	-9
Cc1noc(C)c1S(=O)(=O)Nc1ccc2c(c1)CC(=O)N([C@H](C)CO)C[C@H](C)[C@@H](CN(C)Cc1ccc3c(c1)OCO3)O2	-5
C[C@H]1CN([C@@H](C)CO)C(=O)c2cc(NC(=O)Nc3ccccc3)ccc2O[C@H]1CN(C)Cc1ccc(-c2ccccc2)cc1	-24
O=C(C[C@H]1CC[C@@H]2[C@H](COC[C@H](O)CN2Cc2cc(F)cc(F)c2)O1)NC1CCCC1	-2
Cc1noc(C)c1NC(=O)N1C[C@H](O)COC[C@@H]2O[C@H](CC(=O)NCC3CCCCC3)CC[C@H]21	-2
C[C@H]1CN([C@@H](C)CO)C(=O)c2cccc(NC(=O)c3ccncc3)c2O[C@H]1CN(C)S(=O)(=O)c1ccccc1	17
COCC#Cc1ccc2c(c1)O[C@H](CN(C)C(=O)CN(C)C)[C@H](C)CN([C@@H](C)CO)S2(=O)=O	13
COc1ccccc1-c1ccc2c(c1)[C@@H]1[C@@H](CCN1C(=O)C1CC1)[C@@H](CO)N2	-31
COc1ccccc1CN1CC[C@@H]2[C@@H](CO)Nc3ccc(-c4ccc(C(=O)N(C)C)cc4)cc3[C@@H]21	-39*
CCS(=O)(=O)Nc1ccc2c(c1)C(=O)N(C)C[C@H](OC)[C@@H](C)CN(C(=O)CN(C)C)[C@@H](C)CO2	-5
C[C@@H](O)C#Cc1ccc2c(c1)O[C@@H](CN(C)Cc1ccc(-c3ccccc3)cc1)[C@@H](C)CN([C@@H](C)CO)S2(=O)=O	-92*
Cc1ccccc1-c1ccc(C2[C@H]3CNC[C@@H]2N3Cc2cncnc2)cc1 (stereo not given in full)	9
C[C@H]1CN([C@@H](C)CO)C(=O)c2cc(C#CC3CCCC3)cnc2O[C@H]1CN(C)S(C)(=O)=O	-2
C[C@@H]1CCCCO[C@H](CN(C)C(=O)c2ccccc2)[C@H](C)CN([C@@H](C)CO)C(=O)c2cc(NC(=O)C3CCCCC3)ccc2O1	-12
OC[C@@H]1Nc2ccc(-c3ccccc3)cc2[C@H]2[C@@H]1CCN2Cc1ccc(F)cc1	-27
CCCNC(=O)N(C)C[C@@H]1Oc2ncc(C#CC(C)C)cc2C(=O)N([C@H](C)CO)C[C@@H]1C	2
C[C@@H](NC(=O)[C@H]1[C@H](CO)[C@H]2Cn3c(ccc(C4=CCCC4)c3=O)[C@H]2N1C)c1ccccc1	-8
CC(C)NC(=O)N(C)C[C@@H]1Oc2cc(-c3cncnc3)ccc2S(=O)(=O)N([C@H](C)CO)C[C@H]1C	17
Cn1cnc(S(=O)(=O)N2CC[C@@H]3[C@H]2c2cc(-c4ccccc4)ccc2N[C@@H]3CO)c1	9
COCC(=O)Nc1ccc2c(c1)C(=O)N(C)C[C@@H](OC)[C@@H](C)CN(C(=O)C1CCCC1)[C@@H](C)CO2	13
CC(C)c1cn([C@H]2C[C@@H]3O[C@@H](CO)CC[C@@H]3O[C@@H]2CCc2ccc(C#CC3CCCCC3)cc2)nn1	-22
C[C@@H]1CN([C@H](C)CO)S(=O)(=O)c2ccc(C#CC3CC3)cc2O[C@H]1CN(C)C(=O)c1ccccc1	-5
C[C@H]1CN([C@@H](C)CO)C(=O)c2cc(NC(=O)Cc3ccccc3)ccc2O[C@H]1CN(C)C(=O)Nc1ccc(C(F)(F)F)cc1	-17
